Only some compounds are listed: those with a hit (about 5.9% of all), similar ones and a draw of the others.
GLP1R ag – qHTS of GLP-1 Receptor Agonists; actives 0.007% (n = 380,000); Glucagon-like peptide 1 receptor (Homo sapiens), P43220; HEK293 GLP-1R CRE-luciferase, luminescence, 4-6 h; cells express a hypersensitive GLP-1R form; Potency, µM (doses to about 45.6 µM), most hits filed as activators
Target sequence (P43220 whole entry, looked up): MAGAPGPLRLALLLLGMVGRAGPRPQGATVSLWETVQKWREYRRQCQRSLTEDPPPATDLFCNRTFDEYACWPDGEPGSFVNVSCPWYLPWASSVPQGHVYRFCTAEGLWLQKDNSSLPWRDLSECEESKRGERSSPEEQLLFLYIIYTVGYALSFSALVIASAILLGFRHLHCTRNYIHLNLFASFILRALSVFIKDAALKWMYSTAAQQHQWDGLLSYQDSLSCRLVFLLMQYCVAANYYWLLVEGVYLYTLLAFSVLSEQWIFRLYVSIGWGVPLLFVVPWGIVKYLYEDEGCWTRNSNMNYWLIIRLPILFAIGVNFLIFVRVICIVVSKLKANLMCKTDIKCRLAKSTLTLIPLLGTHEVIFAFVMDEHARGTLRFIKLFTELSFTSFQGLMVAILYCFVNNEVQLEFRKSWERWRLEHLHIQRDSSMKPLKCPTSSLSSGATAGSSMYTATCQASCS
HEK293 tox – qHTS of GLP-1 Receptor Inverse Agonists: Cytotox Screen; actives 0.13% (n = 410,000); HEK293 cAMP-luciferase reporter cells, luminescence, 24 h; Potency, µM (titrated, usually from 38.3 µM), usual class: inhibitors;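 also: loss of luciferase light is scored as toxicity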
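Here, cytotoxicity is scored as loss of luminescence. The MLSMR collection was tested on cells seeded in medium containing 10% Nu serum, with a 24 hr compound exposure preceded by 12 hours of culture.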
GLP1R inv ag – qHTS of GLP-1 Receptor Inverse Agonists (Inhibition Mode); Glucagon-like peptide 1 receptor (Homo sapiens), P43220; Potency, µM (series often up to 38.3 µM), actives largely listed as inhibitors; AID 624417, 2012; HEK293 GLP-1R CRE-luciferase, luminescence, 24 h; GLP-1R form is constitutively active; actives 1.6% (n = 410,000); also: nearly all actives have a fitted effect of over 55% in size
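HEK293 cells stably co-expressing constitutively active GLP-1R and a cAMP-responsive luciferase reporter were seeded in DMEM with 10% Nu serum, given compounds after 12 h, and incubated 24 h at 37 deg C. Luminescence was then read.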
VP16 counter – VP16 counterscreen qHTS for inhibitors of ROR gamma transcriptional activity; Drosophila S2 Gal4-VP16 UAS-luciferase, luminescence, 20 h; actives 3.5% (n = 310,000); Potency, µM (highest dose often 53.6 µM), usual class: inhibitors;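 also: Gal4-VP16 expression switched on by copper sulfate through the metallothionein promoter; nearly all actives have a fitted effect of over 50% in size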
RORg inh – qHTS for inhibitors of ROR gamma transcriptional activity; actives 5.4% (n = 310,000); Nuclear receptor ROR-gamma (Mus musculus), P51450; AID 2551, 2010; Drosophila S2 Gal4-RORgamma UAS-luciferase reporter, 20 h; Potency, µM (highest dose often 53.6 µM), usual class: inhibitors; also: nearly all actives have a fitted effect of over 60% in size
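Stably transfected Drosophila Schneider cells are the test system, with ROR gamma fused to Gal4 and luciferase under UAS control; luminescence is read after 20 hr of 700 uM copper sulfate induction at ambient temperature.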
Hits are given with their value; n = inactive; u = inconclusive; x = no result given; [ ] = dose if it differs, or a comment. Calls follow the shape of the dose curve; as a rule, active = well fitted curve in the direction sought with a large enough effect; inconclusive = small, poorly fitted or top-dose-only effect, or another doubt; inactive = no such curve, though single readings can be large; an effect the other way counts as inactive or inconclusive.

SMILES | GLP1R ag | HEK293 tox | GLP1R inv ag | VP16 counter | RORg inh
Clc1cccc(-n2cc(-c3ccccc3)c3c(N4CCCCC4)ncnc32)c1 | x | n | n | x | x
CCOc1ccc(N=Nc2cc(C(C)C)ccc2O)cc1 | n | n | n | n | n
C/C(=N\Nc1nc(C(=O)O)cs1)c1ccccc1 | n | n | n | 5.01µM | 0.631µM
Cc1ccc(S(=O)(=O)NCCc2nnc3ccc(SCc4cccc(F)c4)nn23)cc1 | x | n | n | x | x
CC(C)Oc1ccc2c(=O)c3cc(C(=O)O)ccc3oc2c1 | x | x | x | n | n
Cc1cc(/C=C2\SC(=S)N(C)C2=O)c(C)n1-c1cccc(O)c1 | n | n | 2.8µM | n | n
CCC(=O)NC(c1ccccc1Cl)c1c(O)ccc2ccccc12 (centres undefined) | n | n | u | n | n
COc1ccc(NS(=O)(=O)c2cccc(NC(=O)c3ccc(Cl)nc3)c2)cc1 | n | n | u | 2.8µM | u
Cc1cc(C)c(C#N)c(SCc2cn3c(C)cccc3n2)n1 | n | n | n | u | 11µM
CC(=O)N/N=C/c1c(C)[nH]n(-c2ccccc2)c1=O | n | n | n | 11µM | 5µM
CN(Cc1nc(-c2cccnc2)no1)S(=O)(=O)c1ccc2ccccc2c1 | n | n | n | n | n
Cc1cc(N2CCN(C(c3ccccc3)c3ccccc3)CC2)n2ncnc2n1 | n | n | 11.2µM | n | n
COc1ccc(C(=O)Nc2ccccc2C(=O)N/N=C/c2ccccn2)cc1OC | u | u | u | 3.2µM | 1.3µM
O=C(NNC(=S)NC(=O)c1ccccc1[N+](=O)[O-])c1ccc(Cl)cc1Cl | n | n | n | n | 5.6µM
CC(C)c1nnc(NC(=O)C2CCN(C(=O)Nc3ccc(Cl)cc3)CC2)s1 | n | n | 4µM | n | n
OC1OC[C@@H](O)[C@H](O)[C@@H]1O (some centres undefined) | n | x | x | n | n[10 µM]
CN(C(=O)COC(=O)C12CC3CC(CC(Cl)(C3)C1)C2)C1(C#N)CCCCC1 | n | n | 13µM | x | x
CCOC(=O)c1[nH]c(C)c(C(=O)OCC)c1C | u | n | n | n | n
CCCOc1ccc(C(=O)Nc2cc(-c3nc4ccccc4[nH]3)ccc2C)cc1 | x | n | 7.1µM | x | x
COc1ccc(Cl)cc1NC(=O)CSc1ccc2nnc(CCNS(=O)(=O)c3ccccc3)n2n1 | x | n | n | x | x
CC1CCCCN1S(=O)(=O)c1ccc(C(=O)Nc2nnc(-c3ccncc3)o2)cc1 (centres undefined) | n | n | n | n | n
Cc1ccc(CSc2nc(-c3ccccc3C)nc3c2Cc2c(CO)cnc(C)c2O3)cc1 | x | n | u | x | x
S=c1[nH]nc(-c2ccco2)n1/N=C/C=C/c1ccco1 | n | n | n | 10µM | 7.1µM
CC1(C)CC(=O)c2cc(C(=O)Nc3ccc(Cl)cc3)c(=O)[nH]c2C1 | x | n | n | x | x
C=CCN(CC=C)S(=O)(=O)c1ccc(NC(=S)NC(=O)/C=C/c2ccccc2)cc1 | n | n | n | n | 2.51µM
SMILES | GLP1R ag | HEK293 tox | GLP1R inv ag | VP16 counter | RORg inh
O=C(Nc1cccc(OCC(=O)N2CCOCC2)c1)c1cccc([N+](=O)[O-])c1 | n | n | n | n | n
CC[C@@H]1C(c2ccc(F)cc2)=NN(c2ccc(Br)cc2)[C@H]1C(=O)N1CCOC1=O | n | n | 10µM | n | n
Cc1ccc2nc(/C(C#N)=C\c3ccc(N4CCOCC4)o3)[nH]c2c1 | n | n | n | n | u
Cc1ccc(-c2csc(/C(C#N)=C/c3ccccc3Cl)n2)cc1 | x | n | n | x | x
COCCCNC(=O)c1cc2cc(S(=O)(=O)N3CCCCC3)ccc2n1C | x | n | n | x | x
C/C(=N\NC(=S)NCc1ccccc1)c1ccccc1 | u | u | u | 3.5µM | 3.5µM
COc1cccc(C2CC(c3cccc(NS(C)(=O)=O)c3)=NN2C(=O)c2ccccc2)c1OC (centres undefined) | n | n | n | n | 2µM
O=C(Nc1c(C(=O)N2CCN(c3ccccc3F)CC2)oc2ccccc12)c1ccc(Br)o1 | x | n | u | x | x
Cc1ccc(NS(=O)(=O)c2ccc(NC(=O)c3cccs3)cc2)c(C)c1 | n | n | u | n | u
CSC1=NC2(CCN(C(=O)NC3CCCCC3)CC2)N=C1c1ccc(C)cc1 | x | n | n | x | x
COC(=O)c1ccc(N)c(N=CC2=C(O)CC(C)(C)CC2=O)c1 | n | n | n | u | 13µM
Cc1nc2ccccc2n1CCc1nc2c3ccccc3nc(SCc3cccc(F)c3)n2n1 | x | n | n | x | x
N#C/C(=C/c1ccc(N2CCCCC2)o1)c1cccc(F)c1 | n | n | n | 10µM | 7.1µM
Cc1ccccc1C(=O)NC1CCN(C(=O)N(c2ccccc2)c2ccccc2)CC1 | n | n | n | n | 11µM
CCOc1ccc2nc(N3C(=O)/C(=C/c4ccccc4)NC3=S)sc2c1 | n | u | n | 1.12µM | 1.26µM
COc1cccc(-n2cc(CN(C)Cc3nc(Cc4ccccc4)no3)cn2)c1 | n | n | u | n | n
CC(C)Oc1cccc(C(=O)NC(=S)Nc2ccccc2)c1 | n | u | u | 5µM | u
O=C1OCCC1Sc1nnc(-c2ccc(Cl)cc2Cl)o1 (centres undefined) | n | n | u | u | 7.9µM
NNC(=S)NC1CCS(=O)(=O)C1 (centres undefined) | n | n | u | 4.47µM | 2.82µM
CCCCN1C(=S)NC[C@@H]1c1ccccc1 | n | u | u | 13µM | 2.8µM
S=C(NCc1ccc(Cl)cc1)Nc1ccc(Cl)cc1Cl | n | n | u | 11µM | 11µM
COc1ccc(CNc2nc(-c3ccco3)nn2S(=O)(=O)c2ccc(Cl)cc2)cc1OC | x | n | n | x | x
C=C(CC1([C@@H](NP(=O)(c2ccccc2)c2ccccc2)[C@H]2C[C@@H]2CCN(C(=O)OCC)S(=O)(=O)c2ccc(C)cc2)CC1)c1ccccc1 | x | x | x | n | n
COc1ccc(C[C@@H]2OC3(C=CC(=O)C=C3)O[C@H]2Cc2ccc(OC)cc2)cc1 | n | 4.5µM | u | x | x
Cc1ccccc1C(=O)NC(=S)Nc1sc2c(c1C#N)CCCC2 | n | n | n | 11µM | 3.5µM
SMILES | GLP1R ag | HEK293 tox | GLP1R inv ag | VP16 counter | RORg inh
S=C1NC[C@H](c2ccccc2)N1CC1CCCCC1 | n | u | u | 4.5µM | 1.1µM
Cc1ccc(-n2nnnc2-c2cnc(N3CCCC3)nc2C(F)(F)F)cc1 | n | n | u | 15.8µM | u
COC(=O)c1sccc1NC(=S)Nc1ccc(F)cc1F | n | n | n | u | 5.6µM
CN1C=CC(=C2C=CN(C)C=C2)C=C1 | x | x | x | n | n
COc1cccc(NC(=O)c2sc3nc(C)c(C(=O)Nc4ccc(Cl)cc4)c(-c4ccc(Br)cc4)c3c2N)c1 | x | n | n | x | x
CC1(C)CC(=O)C(C=NCc2ccccn2)=C(O)C1 | n | n | n | 16µM | 7.1µM
Cc1ccc2nc(/C(C#N)=C\c3ccc([N+](=O)[O-])o3)[nH]c2c1 | n | n | n | 3.2µM | 5.6µM
